hgDAF12 agonist – H. glycines DAF-12 receptor agonists, primary screen, cell-based, luminescence, HEK293, GAL4 fusion, UAS-luciferase | Nuclear hormone receptor DAF-12 (Heterodera glycines), GAL4 fusion | HEK293 GAL4-hgDAF12 UAS-luciferase reporter, agonist luminescence; normalized to butyrate control | activation, % at 6.8 µM | 370,000 tested, 1.8% active | AID 687014, 2013;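 active = activation above a cutoff set at the mean of all screened compounds plus 3 SD, cut at about 10% in these data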;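 also: 0% = DMSO wells and 100% = sodium butyrate wells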
hcDAF-12 act – H. contortus DAF-12 nuclear receptor activators, primary screen, cell-based, luminescence, HEK293, lit1-tk-luc reporter. activation, % at 6.8 µM. AID 652067, 2013. HEK293 hcDAF-12 lit1-tk-luc reporter; 0% DMSO, 100% Δ7-dafachronic acid. 370,000 tested, 1.4% active;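 active = activation above the mean of all tested compounds plus 3 SD, cut at about 5.5% in these data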;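 also: 100% = response to 3 µM Δ7-dafachronic acid high control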
DAX1 inh-1 – DAX1 (NR0B1) inhibitors, primary screen, cell-based, HEK293, Gal4-DAX1, luciferase luminescence. inhibition, % at 6.75 µM. HEK293 Gal4-DAX1 luciferase reporter. Nuclear receptor subfamily 0 group B member 1 (Homo sapiens), P51843. 340,000 tested, 0.99% active;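 active = inhibition above the mean over all tested compounds plus 3 SD, cut at about 4.2% in these data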;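 also: 0% = DAX1-transfected cells with DMSO and 100% = empty-vector control cells with DMSO; inhibition shows as a rise in luminescence from relieved DAX1 repression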
Target sequence (P51843 207-470 limits assumed): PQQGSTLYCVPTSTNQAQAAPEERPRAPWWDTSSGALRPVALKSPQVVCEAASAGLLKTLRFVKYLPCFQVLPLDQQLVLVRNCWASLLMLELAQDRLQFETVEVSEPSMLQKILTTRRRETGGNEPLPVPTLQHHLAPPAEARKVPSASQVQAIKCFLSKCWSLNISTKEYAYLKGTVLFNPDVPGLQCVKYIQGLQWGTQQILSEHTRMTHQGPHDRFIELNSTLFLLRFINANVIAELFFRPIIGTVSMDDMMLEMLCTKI
DAX1 inh-2 – DAX1 (NR0B1) inhibitors on StAR promoter, primary screen, cell-based, luminescence, SF-1 (NR5A1), full-length DAX-1; 370,000 tested, 1.1% active; inhibition, % at 6.8 µM; HEK293T StAR-luciferase reporter, SF-1/DAX-1 repression relief;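 active = inhibition above the mean over all tested compounds plus 3 SD, cut at about 3.6% in these data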;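 also: 0% = DAX-1 cells with DMSO and 100% = cells lacking DAX-1 with DMSO; higher inhibition means more luminescence from relief of DAX-1 repression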
ssDAF12 agonist – S. stercoralis DAF-12 nuclear receptor activators, primary screen, cell-based, luminescence, HEK293, GRIP1 co-expression, lit1-tk-luc; activation, % at 6.8 µM; 370,000 tested, 1% active; HEK293 ssDAF-12/GRIP1 lit1-tk-luc reporter; % of 3 µM dafachronic acid response; Nuclear hormone receptor DAF-12 (Strongyloides stercoralis); AID 652126, 2013;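 active = activation above the mean over all tested compounds plus 3 SD, cut at about 0.9% in these data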;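 also: 0% = DMSO-only wells and 100% = 3 µM delta7-dafachronic acid wells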
LXRb hcDAF ctr – LXR agonists, Gal4 luciferase reporter, confirmation, counter-screen for hcDAF-12 agonist project, cell-based, luminescence, HEK293, H. contortus campaign; shares compounds with hcDAF-12 act; HEK293 Gal4-LXR tk-luc reporter, 24 h; normalized: DMSO 0%, positive control 100%; activation, % at 6.8 µM; 3,400 tested, under 10 active; AID 743027, 2013;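 active = mean percent activation of the reporter above a cutoff set as the average over tested compounds plus their standard deviation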
hcDAF12 conf – H. contortus DAF-12 receptor agonists, confirmation, cell-based, luminescence, HEK293, lit1-tk-luc, triplicate | HEK293 hcDAF-12 lit1-tk-luc reporter; % of Δ7-dafachronic acid response | AID 743032, 2013 | activation, % at 6.8 µM | 3,400 tested, 61% active | shares compounds with hcDAF-12 act;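 active = mean activation across triplicate tests above the threshold derived from the earlier primary screen, cut at about 5.5% in these data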;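 also: 0% = DMSO only wells and 100% = 3 µM Δ7-dafachronic acid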
* hit, by the source's call; . = no result shown. Shown are actives, neighbours in structure and some others; about 4.1% of the full set was active somewhere.

SMILES | hgDAF12 agonist | hcDAF-12 act | DAX1 inh-1 | DAX1 inh-2 | ssDAF12 agonist | LXRb hcDAF ctr | hcDAF12 conf
COc1ccccc1Cc1nc(-c2ccc(Br)o2)no1 | 3.6 | 8.1* | -1.8 | 2.8 | 0.7 | 0.2 | 8.0*
OC(c1ccccc1)(c1ccccc1)c1cnc2ccccn12 | -2.4 | -2.0 | . | . | -1.3 | . | .
COC(=O)c1ccc2c(C(C)c3ccccc3O)c[nH]c2c1 (stereo not drawn) | 2.6 | -0.7 | . | 1.2 | -0.4 | . | .
O=c1[nH]c2ccccc2cc1-c1nnn(-c2ccc(Cl)c(Cl)c2)n1 | 1.7 | 4.3 | -0.1 | 0.2 | 0.1 | . | .
Cc1sc2nc[nH]c(=S)c2c1-c1ccccc1 | -3.4 | 0.3 | 0.6 | -0.2 | -1.8 | . | .
CC(C)(C)c1ccc(C(=O)NCCc2ccccc2)cc1 | 11.4* | 6.6* | -1.0 | 2.6 | 0.7 | 2.1 | 11.7*
COc1ccc(CN(C(=O)c2cc3ccccc3oc2=O)C2CCS(=O)(=O)C2)cc1OC (stereo not drawn) | 9.9 | 10.1* | 0.0 | 1.1 | 0.5 | 0.6 | 3.1
Nc1cccc(-c2nc3ccccc3[nH]2)c1 | 7.7 | 8.0* | 1.4 | 2.3 | -1.2 | 0.3 | 5.3
COc1ccc(CN2C(=O)CCCC2(C)c2nnnn2-c2ccc3c(c2)OCCO3)cc1 (stereo not drawn) | -0.5 | -0.1 | . | -0.7 | -1.5 | . | .
CN=c1sc(C(=O)Nc2cccc(Cl)c2)cc(=O)n1C | 2.6 | -1.1 | -2.0 | -1.3 | -1.4 | . | .
COC(=O)c1cc2c(s1)-c1ccccc1OC2 | 3.9 | 8.9* | 0.5 | 1.0 | 0.0 | 0.3 | 3.1
O=C(CC1NCCc2ccccc21)Nc1ccc(Oc2ccccc2)cc1 (stereo not drawn) | -1.3 | -1.7 | -0.5 | 0.2 | -1.0 | . | .
COc1ccc(-c2cc3nc(C)n(N)c(=O)c3s2)cc1 | -9.2 | -3.7 | -9.2 | -1.4 | -3.0 | . | .
O=C(COC(=O)c1cncc(Br)c1)Nc1ccc2c(c1)OCO2 | 1.2 | 7.0* | 2.0 | 0.2 | 0.1 | 0.0 | 4.3
c1ccc(-c2cnc(CSc3nnc4ccccn34)o2)cc1 | 11.9* | 8.5* | 2.1 | 2.8 | 0.5 | 0.9 | 5.8*
N#C/C(=C\c1cn(-c2ccccc2)nc1-c1cc2ccccc2o1)c1nc2ccccc2[nH]1 | 6.5 | 6.6* | 1.5 | 1.2 | -0.3 | -0.1 | 0.6
CCOC(=O)C1=CCN(S(=O)(=O)c2ccc(Br)cc2)C1c1cccc(F)c1 (stereo not drawn) | 0.1 | -1.5 | . | -0.3 | -1.3 | . | .
CCN(CC)c1ccc(-c2nn3c(-c4ccc(C(C)(C)C)cc4)nnc3s2)cc1 | 1.4 | 1.8 | . | 0.1 | -0.5 | . | .
N/C(=N\OC(=O)c1ccc(Cl)cc1Cl)c1ccccc1 | 10.3 | 7.3* | 2.3 | 2.5 | 0.1 | 2.1 | 25.1*
c1ccc(SCc2nc(-c3cccnc3)no2)cc1 | 8.4 | 7.3* | 2.4 | 0.3 | 0.5 | 1.6 | 5.8*
O=C(NC(=S)Nc1ccc(Br)cn1)c1cccs1 | 14.4* | 12.9* | 6.1* | 2.7 | 2.0* | 1.5 | 12.0*
N/C(=N\OC(=O)c1ccccc1Cl)c1ccc(Cl)cc1 | 9.1 | 9.1* | 1.9 | 1.6 | 1.5* | 1.4 | 14.7*

Screening data deposited in PubChem BioAssay by The Scripps Research Institute Molecular Screening Center.
